# Results as given in PubChem BioAssay (EPA / NIEHS).
# Results filed as inconclusive are left out. Activity calls are given as the source filed them. Rule for the calls, unless noted: active = hit-call score of the fitted dose curve at least 0.9, where 1 is the maximum; inactive = score below 0.9.
# How the values were obtained:
# [1] = molecular target: human Retinoid X Receptor beta (RXRb), RXRB (gene 6257) (UniProt P28702); experiment: ATG_RXRb_TRANS: Attagene TRANS-FACTORIAL HepG2 Assay for human Retinoid X Receptor beta (RXRb) (AID 2283013; active = hit-call score of the fitted dose curve at least 0.9, where 1 is the maximum)
# Chain of human Retinoid X Receptor beta (RXRb), RXRB (gene 6257) (P28702 whole entry, looked up, the tested form may be a part): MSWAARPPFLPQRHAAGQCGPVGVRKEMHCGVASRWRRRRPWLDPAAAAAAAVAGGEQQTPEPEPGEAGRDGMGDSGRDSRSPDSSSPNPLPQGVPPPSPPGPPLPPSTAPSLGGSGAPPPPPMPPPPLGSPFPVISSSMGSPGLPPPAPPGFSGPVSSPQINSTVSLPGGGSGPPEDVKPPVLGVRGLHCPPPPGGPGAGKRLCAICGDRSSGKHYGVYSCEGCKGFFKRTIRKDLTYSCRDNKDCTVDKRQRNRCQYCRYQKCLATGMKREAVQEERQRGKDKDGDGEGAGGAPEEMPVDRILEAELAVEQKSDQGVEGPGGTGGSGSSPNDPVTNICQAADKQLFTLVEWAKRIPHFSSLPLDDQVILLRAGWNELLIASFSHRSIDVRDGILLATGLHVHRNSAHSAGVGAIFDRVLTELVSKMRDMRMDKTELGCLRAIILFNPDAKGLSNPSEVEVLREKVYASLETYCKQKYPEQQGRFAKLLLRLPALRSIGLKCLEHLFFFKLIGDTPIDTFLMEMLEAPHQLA
# How it was run: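 Chimeric receptor-Gal4 activity was assessed in transiently transfected human HepG2 cells after 24 h exposure. Transcripts from GAL4-UAS reporters were quantified by fluorescent RT-PCR and capillary electrophoresis, with DMSO as negative control and baseline.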
# [2] = molecular target: human Thyroid Receptor alpha (THRa1), THRA (gene 7067) (UniProt P10827); experiment: ATG_THRa1_TRANS: Attagene TRANS-FACTORIAL HepG2 Assay for human Thyroid Receptor alpha (THRa1) (AID 2283014; active = hit-call score of the fitted dose curve at least 0.9, where 1 is the maximum)
# Chain of human Thyroid Receptor alpha (THRa1), THRA (gene 7067) (P10827 whole entry, looked up, the tested form may be a part): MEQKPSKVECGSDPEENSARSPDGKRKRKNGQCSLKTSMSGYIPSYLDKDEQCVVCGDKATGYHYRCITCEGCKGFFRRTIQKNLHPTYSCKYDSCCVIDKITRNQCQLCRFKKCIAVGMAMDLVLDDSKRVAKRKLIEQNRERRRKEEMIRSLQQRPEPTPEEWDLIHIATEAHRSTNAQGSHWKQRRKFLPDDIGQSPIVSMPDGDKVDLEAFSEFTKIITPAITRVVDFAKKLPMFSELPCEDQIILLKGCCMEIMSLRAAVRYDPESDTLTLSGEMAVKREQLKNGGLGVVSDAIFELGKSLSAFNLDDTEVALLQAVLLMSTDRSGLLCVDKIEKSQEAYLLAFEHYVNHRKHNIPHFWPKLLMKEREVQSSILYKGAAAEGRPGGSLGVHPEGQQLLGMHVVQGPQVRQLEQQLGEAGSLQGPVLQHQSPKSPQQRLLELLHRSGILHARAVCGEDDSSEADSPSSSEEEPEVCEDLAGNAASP
# How it was run: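 HepG2 cells transiently transfected with multiplexed GAL4-UAS reporter units for exogenous chimeric THRa1-Gal4; reporter mRNA measured 24 h after dosing by RT-PCR, 6-FAM labelling, HpaI digestion and capillary electrophoresis. Gain-of-signal fitted versus DMSO baseline.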
# [3] = molecular target: human Vitamin D Receptor (VDR), VDR (gene 7421) (UniProt P11473); experiment: ATG_VDR_TRANS: Attagene TRANS-FACTORIAL HepG2 Assay for human Vitamin D Receptor (VDR) (AID 2283022; active = hit-call score of the fitted dose curve at least 0.9, where 1 is the maximum)
# Chain of human Vitamin D Receptor (VDR), VDR (gene 7421) (P11473 whole entry, looked up, the tested form may be a part): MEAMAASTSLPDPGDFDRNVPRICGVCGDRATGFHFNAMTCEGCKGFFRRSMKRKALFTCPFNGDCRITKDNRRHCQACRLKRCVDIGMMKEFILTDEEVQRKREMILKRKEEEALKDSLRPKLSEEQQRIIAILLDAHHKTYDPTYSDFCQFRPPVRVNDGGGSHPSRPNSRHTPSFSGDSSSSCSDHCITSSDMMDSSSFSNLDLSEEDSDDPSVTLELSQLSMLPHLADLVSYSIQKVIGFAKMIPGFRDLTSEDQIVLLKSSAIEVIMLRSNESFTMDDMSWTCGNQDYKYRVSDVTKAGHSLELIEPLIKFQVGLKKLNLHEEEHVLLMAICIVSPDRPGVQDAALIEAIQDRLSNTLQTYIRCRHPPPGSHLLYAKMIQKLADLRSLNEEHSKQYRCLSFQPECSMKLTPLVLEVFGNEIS
# How it was run: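 HepG2 cells were transiently transfected with multiple GAL4-UAS reporter units, so signal reflects exogenous chimeric receptor-Gal4 activity. After 24 h compound exposure, reporter mRNA was measured by RT-PCR, fluorescent labelling and capillary electrophoresis, fitted for gain of signal versus DMSO.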
# [4] = read-out: E-selectin (Homo sapiens) (UniProt P16581); experiment: BSK_3C_Eselectin: BioMAP Diversity Plus: 3C Assay for Eselectin Biomarker Activity (AID 2283015); settings: primary human endothelial cells (HUVEC); actives raise or lower the signal;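 note: cell surface E-selectin protein quantified by ELISA 24 h after dosing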
# How it was run: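 Primary human umbilical vein endothelial cells (3C system) were dosed with chemical and cell-surface E-selectin measured by ELISA 24 h later. Bidirectional curve fitting used DMSO as negative control and baseline.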
# [5] = read-out: Interleukin-1 alpha (IL1a), IL1A (gene 3552); experiment: BSK_BE3C_IL1a: BioMAP Diversity Plus: BE3C Assay for Interleukin-1 alpha (IL1a) Biomarker Activity (AID 2283016); settings: primary human bronchial epithelial cells; actives raise or lower the signal
# How it was run: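 Signal from IL-1a ELISA, taken 24 h after chemical dosing of human bronchial epithelial cells, is compared with DMSO as baseline using bidirectional curve fitting.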
# [6] = read-out: Monocyte Chemoattractant Protein-1 (MCP1), CCL2 (gene 6347); experiment: BSK_3C_MCP1: BioMAP Diversity Plus: 3C Assay for Monocyte Chemoattractant Protein-1 (MCP1) Biomarker Activity (AID 2283017); settings: primary human endothelial cells (HUVEC); actives raise or lower the signal
# How it was run: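 Primary human umbilical vein endothelial cells (3C system) were exposed to test chemical for 24 h, after which MCP-1 was quantified by ELISA. Activity was fitted bidirectionally against DMSO as negative control and baseline.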
# [7] = read-out: Monocyte Chemoattractant Protein-1 (MCP1), CCL2 (gene 6347); experiment: BSK_4H_MCP1: BioMAP Diversity Plus: 4H Assay for Monocyte Chemoattractant Protein-1 (MCP1) Biomarker Activity (AID 2283018); settings: primary human endothelial cells (HUVEC); actives raise or lower the signal
# How it was run: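 Endothelial cells from umbilical vein were treated with test chemical, then after 24 h MCP-1 levels were quantified by ELISA; endpoint values came from bidirectional fitting with DMSO as baseline of activity.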
# [8] = read-out: Human Leukocyte Antigen - DR isotype (HLADR), HLA-DRA (gene 3122); experiment: BSK_3C_HLADR: BioMAP Diversity Plus: 3C Assay for Human Leukocyte Antigen - DR isotype (HLADR) Biomarker Activity (AID 2283019); settings: primary human endothelial cells (HUVEC); actives raise or lower the signal;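 for outcome: ELISA of cell-surface HLA-DR on HUVEC 24 h after dosing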
# How it was run: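 Primary human umbilical vein endothelial cells (3C system) were dosed with compound and cell-surface HLA-DR was quantified by ELISA at 24 h. Activity was fitted bidirectionally against DMSO as negative control and baseline.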
# [9] = read-out: Interleukin-8 (IL8), CXCL8 (gene 3576); experiment: BSK_3C_IL8: BioMAP Diversity Plus: 3C Assay for Interleukin-8 (IL8) Biomarker Activity (AID 2283020); settings: primary human endothelial cells (HUVEC); actives raise or lower the signal
# How it was run: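 Endothelial primary cells of human umbilical vein origin are dosed with chemical; after 24 h the IL-8 biomarker is measured by ELISA, and concentration–response is fitted in both directions versus DMSO.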
# [10] = read-out: Monokine induced gamma interferon (MIG), CXCL9 (gene 4283); experiment: BSK_3C_MIG: BioMAP Diversity Plus: 3C Assay for Monokine induced gamma interferon (MIG) Biomarker Activity (AID 2283021); settings: primary human endothelial cells (HUVEC); actives raise or lower the signal
# How it was run: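 Endothelial primary cells (human umbilical vein) are dosed with test chemical in the 3C system. MIG levels are measured by ELISA at 24 h and fitted in both directions relative to DMSO.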
# [11] = BSK_3C_SRB: Viability Assessment in the BioMAP Diversity Plus: 3C Assay (AID 2283023); settings: primary human endothelial cells (HUVEC);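 note: fitted both ways against DMSO so a hit may be signal rise or drop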
# How it was run: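 Primary human umbilical vein endothelial cells in the 3C system were read 24 h after compound dosing. Total protein was stained with 0.1% sulforhodamine B after 10% TCA fixation and read at 560 nm, with bidirectional fitting against DMSO as baseline.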
# [12] = read-out: Matrix Metallopeptidase 1 (MMP1), MMP1 (gene 4312); experiment: BSK_BE3C_MMP1: BioMAP Diversity Plus: BE3C Assay for Matrix Metallopeptidase 1 (MMP1) Biomarker Activity (AID 2283024); settings: primary human bronchial epithelial cells; actives raise or lower the signal
# How it was run: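 MMP1 signal, measured by ELISA after a 24 h chemical exposure of human primary bronchial epithelial cells, is analysed with bidirectional fitting using DMSO as negative control.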
# [13] = BSK_3C_Vis: BioMAP Diversity Plus: 3C Assay for Morphology Visualization (AID 2283025); settings: primary human endothelial cells (HUVEC);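 note: fitted both ways so gain or loss versus DMSO counts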
# How it was run: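 Morphology read by light microscopy serves as a background control for the multiplexed 3C assay in human umbilical vein endothelial cells, taken 24 h after dosing, with DMSO as the negative control and bidirectional curve fitting.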
# [14] = read-out: Pselectin, SELP (gene 6403); experiment: BSK_4H_Pselectin: BioMAP Diversity Plus: 4H Assay for Pselectin Biomarker Activity (AID 2283026); settings: primary human endothelial cells (HUVEC); actives raise or lower the signal
# How it was run: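 Endothelial primary cells (human umbilical vein) are dosed, incubated 24 h, and assayed for surface P-selectin by ELISA; responses in either direction are fitted relative to the DMSO negative control.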
# [15] = BSK_4H_SRB: Viability Assessment in the BioMAP Diversity Plus: 4H Assay (AID 2283027); settings: primary human endothelial cells (HUVEC);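 note: cells exposed to compound for 24 h before staining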;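 for AC50: curves fitted both ways versus DMSO so AC50 may be loss or gain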
# How it was run: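 Cytotoxicity readout: sulforhodamine B (0.1%) staining of total protein after 10% TCA fixation, measured at 560 nm in human umbilical vein endothelium at 24 h. DMSO set the baseline; fitting was bidirectional.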
# [16] = BSK_BE3C_SRB: Viability Assessment in the BioMAP Diversity Plus: BE3C Assay (AID 2283028); settings: primary human bronchial epithelial cells
# How it was run: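 Human primary bronchial epithelial cells were exposed to test chemicals for 24 h. Total protein in parallel cultures was then measured by staining with 0.1% sulforhodamine B after 10% TCA fixation, with absorbance read at 560 nm. Activity was fitted bidirectionally against DMSO.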
# [17] = read-out: Thrombomodulin, THBD (gene 7056); experiment: BSK_3C_Thrombomodulin: BioMAP Diversity Plus: 3C Assay for Thrombomodulin Biomarker Activity (AID 2283029); settings: primary human endothelial cells (HUVEC); actives raise or lower the signal
# How it was run: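 Endothelial cells from umbilical vein are dosed with test chemical and incubated 24 h. Thrombomodulin is then quantified by ELISA, with DMSO serving as negative control and activity baseline.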
# [18] = read-out: Urokinase-type plasminogen activator receptor (uPAR), PLAUR (gene 5329); experiment: BSK_4H_uPAR: BioMAP Diversity Plus: 4H Assay for Urokinase-type plasminogen activator receptor (uPAR) Biomarker Activity (AID 2283030); settings: primary human endothelial cells (HUVEC); actives raise or lower the signal
# How it was run: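 Primary human umbilical vein endothelial cells were exposed to chemical for 24 h before cell-surface uPAR was quantified by ELISA. Activity was fitted bidirectionally against the DMSO negative control baseline.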
# [19] = read-out: Vascular endothelial growth factor receptor 2 (Homo sapiens) (UniProt P35968); experiment: BSK_4H_VEGFRII: BioMAP Diversity Plus: 4H Assay for Vascular endothelial growth factor receptor 2 (VEGFR2) Biomarker Activity (AID 2283031); settings: primary human endothelial cells (HUVEC); actives raise or lower the signal
# How it was run: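 Primary human umbilical vein endothelial cells in the BioMAP 4H system were dosed with test chemical, and 24 h later VEGFRII was measured by ELISA. Activity was fitted bidirectionally against DMSO as negative control and baseline.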
# [20] = molecular target: Retinoic acid receptor RXR-alpha (Homo sapiens) (UniProt P19793); experiment: ATG_RXRa_TRANS: Attagene TRANS-FACTORIAL HepG2 Assay for human Retinoid X Receptor alpha (RXRa) (AID 2283012; active = hit-call score of the fitted dose curve at least 0.9, where 1 is the maximum)
# Chain of Retinoic acid receptor RXR-alpha (Homo sapiens) (P19793 whole entry, looked up, the tested form may be a part): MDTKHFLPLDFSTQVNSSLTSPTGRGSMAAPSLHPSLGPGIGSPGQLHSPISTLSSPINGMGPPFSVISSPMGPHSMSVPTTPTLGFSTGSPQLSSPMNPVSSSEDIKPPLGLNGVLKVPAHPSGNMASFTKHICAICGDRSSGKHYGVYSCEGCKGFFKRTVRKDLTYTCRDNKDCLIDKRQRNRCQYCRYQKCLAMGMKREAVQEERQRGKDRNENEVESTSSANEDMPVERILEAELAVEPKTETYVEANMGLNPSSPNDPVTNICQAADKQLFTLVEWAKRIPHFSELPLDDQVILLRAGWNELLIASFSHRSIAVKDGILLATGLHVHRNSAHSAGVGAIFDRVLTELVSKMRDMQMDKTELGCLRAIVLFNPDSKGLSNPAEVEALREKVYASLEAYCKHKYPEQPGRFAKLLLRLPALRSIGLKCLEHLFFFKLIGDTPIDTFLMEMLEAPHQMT
# How it was run: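 Measures exogenous chimeric NR-GAL4 activity in transfected HepG2 liver cells after 24 h of dosing. Induced reporter mRNA was detected by RT-PCR with capillary electrophoresis, and gain of signal was analysed against DMSO.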
# Chain of E-selectin (Homo sapiens) (P16581 whole entry, looked up): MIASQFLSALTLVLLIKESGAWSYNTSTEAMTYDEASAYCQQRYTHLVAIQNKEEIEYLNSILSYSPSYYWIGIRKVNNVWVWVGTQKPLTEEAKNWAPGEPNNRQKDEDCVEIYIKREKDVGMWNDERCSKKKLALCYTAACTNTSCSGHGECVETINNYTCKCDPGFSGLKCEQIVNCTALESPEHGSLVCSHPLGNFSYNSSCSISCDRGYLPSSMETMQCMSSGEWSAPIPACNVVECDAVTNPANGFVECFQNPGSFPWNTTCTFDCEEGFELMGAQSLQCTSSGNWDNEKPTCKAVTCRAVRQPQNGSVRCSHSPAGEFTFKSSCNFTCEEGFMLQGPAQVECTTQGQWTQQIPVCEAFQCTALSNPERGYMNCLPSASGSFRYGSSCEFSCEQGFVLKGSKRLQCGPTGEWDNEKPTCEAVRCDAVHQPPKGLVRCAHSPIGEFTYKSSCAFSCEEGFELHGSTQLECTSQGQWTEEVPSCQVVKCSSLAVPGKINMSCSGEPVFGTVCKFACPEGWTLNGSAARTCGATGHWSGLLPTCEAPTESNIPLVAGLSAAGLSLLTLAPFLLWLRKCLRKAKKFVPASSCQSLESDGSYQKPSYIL
structure (smiles),measurement,setting,value
CCCCC(CC)COC(=O)Cl (configuration not stated),outcome,[1],inactive
CNC(=O)O/N=C/C(C)(C)S(C)(=O)=O,outcome,[1],inactive
same,outcome,[2],inactive
CC1CC(=O)O1 (configuration not stated),outcome,[1],inactive
CC(C)(C#N)N=NC(C)(C)C#N,outcome,[1],inactive
C=CCN=C=S,outcome,[1],inactive
same,outcome,[2],inactive
same,outcome,[3],inactive
C#CCO,outcome,[1],inactive
same,outcome,[2],inactive
same,outcome,[3],inactive
CCCCCCCCCCCCBr,outcome,[1],inactive
O=C(NC(=O)c1c(F)cccc1F)Nc1ccc(Cl)cc1,outcome,[1],inactive
same,outcome,[2],inactive
same,outcome,[3],inactive
CCOC(=O)C(SP(=S)(OC)OC)c1ccccc1 (configuration not stated),AC50,[1],32.2 µM (active)
same,outcome,[4],inactive
same,outcome,[5],inactive
same,AC50,[6],3.97 µM (active)
same,AC50,[7],3.97 µM (active)
same,AC50,[8],31.8 µM (active)
same,outcome,[9],inactive
same,outcome,[10],inactive
same,outcome,[3],inactive
same,AC50,[11],32.6 µM (active)
same,outcome,[12],inactive
same,AC50,[13],37.5 µM (active)
same,AC50,[14],20 µM (active)
same,AC50,[15],29.5 µM (active)
same,outcome,[16],inactive
same,outcome,[17],inactive
same,AC50,[18],20 µM (active)
same,outcome,[19],inactive
BrCC(Br)c1ccccc1 (configuration not stated),outcome,[20],inactive
same,outcome,[3],inactive
O=C=Nc1ccc(Cl)cc1,outcome,[1],inactive
same,outcome,[2],inactive
same,outcome,[3],inactive
CN(C)c1ccc(N=O)cc1,outcome,[1],inactive
same,outcome,[2],inactive
same,outcome,[3],inactive
BrCCCCBr,outcome,[1],inactive
same,outcome,[2],inactive
O=C(O)COc1cc(Cl)c(Cl)cc1Cl,outcome,[1],inactive
same,outcome,[2],inactive
same,outcome,[4],inactive
same,outcome,[5],inactive
same,outcome,[6],inactive
same,outcome,[7],inactive
same,outcome,[8],inactive
same,outcome,[9],inactive
same,outcome,[10],inactive
same,outcome,[11],inactive
same,outcome,[12],inactive
same,outcome,[13],inactive
same,outcome,[14],inactive
same,outcome,[15],inactive
same,outcome,[16],inactive
same,outcome,[17],inactive
same,outcome,[18],inactive
same,outcome,[19],inactive
Nc1nc(=S)[nH][nH]1,AC50,[1],164 µM (active)
O=[N+]([O-])c1cc([As](=O)(O)O)ccc1O,outcome,[1],inactive
same,outcome,[2],inactive
CN(N=O)C(N)=O,outcome,[1],inactive
same,outcome,[2],inactive
same,outcome,[3],inactive
CCCCCCCCCCCCCl,AC50,[1],65.2 µM (active)
same,outcome,[2],inactive
Clc1cccc(Cl)c1Cl,outcome,[1],inactive
same,outcome,[4],inactive
same,outcome,[5],inactive
same,outcome,[6],inactive
same,outcome,[7],inactive
same,outcome,[8],inactive
same,outcome,[9],inactive
same,outcome,[10],inactive
same,outcome,[3],inactive
same,outcome,[11],inactive
same,outcome,[12],inactive
same,outcome,[13],inactive
same,outcome,[14],inactive
same,outcome,[15],inactive
same,outcome,[16],inactive
same,outcome,[17],inactive
same,outcome,[18],inactive
same,outcome,[19],inactive
